Measured values taken from PubChem BioAssay AID1159580 (chemical genetic matrix, 2015).
About 2,000 (36%) of roughly 5,500 compounds were called active. Not shown: some 18% with an inconclusive outcome. Some of the results follow. Unmarked numbers belong to inactive results. No stated cut-off is given here; in the data, active means normalized growth mostly below about 0.91 (no sharp cut-off); inconclusive means no clear call, values can overlap the other calls; inactive means mostly above about 0.92.

Assay: chemical genetic growth profiling, strain panel (AID 1159580);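 further: tested at 20 µM; growth read once vehicle control cultures reached saturation at 30 °C; 1 = growth at the plate median or of vehicle wells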
Conditions: growth OD

CC1(C)C=Cc2cc3ccc(=O)oc3cc2O1
normalized growth (S. cerevisiae deletion strains, locus YJR066W, strain TOR1, stronger effect = lower value): 0.793 (active)
normalized growth (S. cerevisiae deletion strains, locus YJR075W, strain HOC1, stronger effect = lower value): 0.941
normalized growth (S. cerevisiae deletion strains, locus YKL009W, strain mrt4, stronger effect = lower value): 0.921
normalized growth (S. cerevisiae deletion strains, locus YKL068W, stronger effect = lower value): 0.966
normalized growth (S. cerevisiae deletion strains, locus YKL085W, strain MDH1 (second series), stronger effect = lower value): 0.973
normalized growth (S. cerevisiae deletion strains, locus YKL085W, strain MDH1, stronger effect = lower value): 0.973
normalized growth (S. cerevisiae deletion strains, locus YKL160W, strain elf1, stronger effect = lower value): 0.909
normalized growth (S. cerevisiae deletion strains, locus YKR001C, strain vps1, stronger effect = lower value): 0.907
normalized growth (S. cerevisiae deletion strains, locus YKR026C, strain gcn3, stronger effect = lower value): 0.942
normalized growth (S. cerevisiae deletion strains, locus YKR091W, strain srl3, stronger effect = lower value): 0.924 (active)
normalized growth (S. cerevisiae deletion strains, locus YLL001W, strain dnm1, stronger effect = lower value): 0.876 (active)
normalized growth (S. cerevisiae deletion strains, locus YLL026W, stronger effect = lower value): 0.934
normalized growth (S. cerevisiae deletion strains, locus YLL041C, strain sdh2, stronger effect = lower value): 0.937
normalized growth (S. cerevisiae deletion strains, locus YLR027C, strain aat2, stronger effect = lower value): 0.942
normalized growth (S. cerevisiae deletion strains, locus YLR039C, strain RIC1, stronger effect = lower value): 0.91
normalized growth (S. cerevisiae deletion strains, locus YLR058C, strain SHM2, stronger effect = lower value): 0.965
normalized growth (S. cerevisiae deletion strains, locus YLR102C, strain apc9, stronger effect = lower value): 0.969
normalized growth (S. cerevisiae deletion strains, locus YLR113W, strain HOG1, stronger effect = lower value): 0.729 (active)
normalized growth (S. cerevisiae deletion strains, locus YLR221C, strain rsa3, stronger effect = lower value): 0.93
normalized growth (S. cerevisiae deletion strains, locus YLR258W, strain gsy2, stronger effect = lower value): 0.895 (active)
normalized growth (S. cerevisiae deletion strains, locus YLR262C, strain YPT6 (second series), stronger effect = lower value): 0.815 (active)
normalized growth (S. cerevisiae deletion strains, locus YLR268W, strain sec22, stronger effect = lower value): 0.985
normalized growth (S. cerevisiae deletion strains, locus YLR320W, strain mms22, stronger effect = lower value): 0.891
normalized growth (S. cerevisiae deletion strains, locus YLR330W, strain CHS5, stronger effect = lower value): 0.984
normalized growth (S. cerevisiae deletion strains, locus YLR342W, strain FKS1 (second series), stronger effect = lower value): 0.87
normalized growth (S. cerevisiae deletion strains, locus YLR342W, strain FKS1, stronger effect = lower value): 0.909 (active)
normalized growth (S. cerevisiae deletion strains, locus YLR357W, strain rsc2, stronger effect = lower value): 0.979
normalized growth (S. cerevisiae deletion strains, locus YLR370C, strain arc18, stronger effect = lower value): 0.873 (active)
normalized growth (S. cerevisiae deletion strains, locus YLR371W, strain rom2, stronger effect = lower value): 0.906 (active)
normalized growth (S. cerevisiae deletion strains, locus YLR384C, strain iki3, stronger effect = lower value): 0.948
normalized growth (S. cerevisiae deletion strains, locus YLR418C, strain cdc73, stronger effect = lower value): 0.851
normalized growth (S. cerevisiae deletion strains, locus YML016C, strain PPZ1, stronger effect = lower value): 0.986
normalized growth (S. cerevisiae deletion strains, locus YML032C, strain rad52, stronger effect = lower value): 0.923
normalized growth (S. cerevisiae deletion strains, locus YML120C, strain ndi1, stronger effect = lower value): 0.85 (active)
normalized growth (S. cerevisiae deletion strains, locus YML124C, strain tub3, stronger effect = lower value): 0.96
normalized growth (S. cerevisiae deletion strains, locus YMR058W, strain fet3, stronger effect = lower value): 0.925
normalized growth (S. cerevisiae deletion strains, locus YMR078C, strain ctf18, stronger effect = lower value): 0.95
normalized growth (S. cerevisiae deletion strains, locus YMR125W, strain sto1, stronger effect = lower value): 0.999
normalized growth (S. cerevisiae deletion strains, locus YMR129W, stronger effect = lower value): 0.923 (active)
normalized growth (S. cerevisiae deletion strains, locus YMR205C, strain PFK2, stronger effect = lower value): 0.923
normalized growth (S. cerevisiae deletion strains, locus YMR223W, strain ubp8, stronger effect = lower value): 0.908
normalized growth (S. cerevisiae deletion strains, locus YMR231W, strain pep5, stronger effect = lower value): 0.976
normalized growth (S. cerevisiae deletion strains, locus YMR263W, strain SAP30, stronger effect = lower value): 0.977
normalized growth (S. cerevisiae deletion strains, locus YMR307W, strain GAS1, stronger effect = lower value): 1.06
normalized growth (S. cerevisiae deletion strains, locus YNL067W, strain RPL9B, stronger effect = lower value): 0.957
normalized growth (S. cerevisiae deletion strains, locus YNL071W, strain lat1, stronger effect = lower value): 0.863 (active)
normalized growth (S. cerevisiae deletion strains, locus YNL128W, strain TEP1, stronger effect = lower value): 1
normalized growth (S. cerevisiae deletion strains, locus YNL183C, strain NPR1, stronger effect = lower value): 0.843
normalized growth (S. cerevisiae deletion strains, locus YNL209W, strain ssb2, stronger effect = lower value): 0.923 (active)
normalized growth (S. cerevisiae deletion strains, locus YNL233W, strain BNI4, stronger effect = lower value): 0.941
normalized growth (S. cerevisiae deletion strains, locus YNL248C, strain rpa49, stronger effect = lower value): 0.916
normalized growth (S. cerevisiae deletion strains, locus YNL250W, strain rad50, stronger effect = lower value): 0.965
normalized growth (S. cerevisiae deletion strains, locus YNL271C, strain bni1, stronger effect = lower value): 0.958
normalized growth (S. cerevisiae deletion strains, locus YNL298W, strain CLA4, stronger effect = lower value): 0.97
normalized growth (S. cerevisiae deletion strains, locus YNL307C, strain MCK1, stronger effect = lower value): 0.943
normalized growth (S. cerevisiae deletion strains, locus YNL322C, strain KRE1 (second series), stronger effect = lower value): 0.917
normalized growth (S. cerevisiae deletion strains, locus YNR049C, strain mso1, stronger effect = lower value): 0.925
normalized growth (S. cerevisiae deletion strains, locus YNR052C, strain pop2, stronger effect = lower value): 0.971
normalized growth (S. cerevisiae deletion strains, locus YOL006C, strain TOP1, stronger effect = lower value): 0.75
normalized growth (S. cerevisiae deletion strains, locus YOL012C, strain htz1): 0.855
normalized growth (S. cerevisiae deletion strains, locus YOL147C, strain pex11, stronger effect = lower value): 0.964
normalized growth (S. cerevisiae deletion strains, locus YOR001W, strain rrp6, stronger effect = lower value): 0.895
normalized growth (S. cerevisiae deletion strains, locus YOR061W, strain CKA2, stronger effect = lower value): 1
normalized growth (S. cerevisiae deletion strains, locus YOR069W, strain VPS5, stronger effect = lower value): 0.99
normalized growth (S. cerevisiae deletion strains, locus YOR070C, strain gyp1, stronger effect = lower value): 0.981
normalized growth (S. cerevisiae deletion strains, locus YOR080W, strain dia2, stronger effect = lower value): 0.964
normalized growth (S. cerevisiae deletion strains, locus YOR083W, strain WHI5, stronger effect = lower value): 0.844 (active)
normalized growth (S. cerevisiae deletion strains, locus YOR106W, strain vam3, stronger effect = lower value): 0.821 (active)
normalized growth (S. cerevisiae deletion strains, locus YOR136W, strain idh2, stronger effect = lower value): 0.968
normalized growth (S. cerevisiae deletion strains, locus YOR144C, strain elg1, stronger effect = lower value): 0.972
normalized growth (S. cerevisiae deletion strains, locus YOR184W, strain ser1, stronger effect = lower value): 0.892
normalized growth (S. cerevisiae deletion strains, locus YOR231W, strain MKK1, stronger effect = lower value): 0.857 (active)
normalized growth (S. cerevisiae deletion strains, locus YOR265W, strain rbl2, stronger effect = lower value): 0.935
normalized growth (S. cerevisiae deletion strains, locus YOR270C, strain vph1, stronger effect = lower value): 0.731 (active)
normalized growth (S. cerevisiae deletion strains, locus YOR290C, strain snf2, stronger effect = lower value): 0.783 (active)
normalized growth (S. cerevisiae deletion strains, locus YOR316C, strain cot1, stronger effect = lower value): 0.978
normalized growth (S. cerevisiae deletion strains, locus YPL051W, strain arl3, stronger effect = lower value): 0.906 (active)
normalized growth (S. cerevisiae deletion strains, locus YPL055C, strain LGE1, stronger effect = lower value): 0.951
normalized growth (S. cerevisiae deletion strains, locus YPL078C, strain atp4, stronger effect = lower value): 0.82 (active)
normalized growth (S. cerevisiae deletion strains, locus YPL106C, strain sse1, stronger effect = lower value): 0.843 (active)
normalized growth (S. cerevisiae deletion strains, locus YPL240C, strain hsp82, stronger effect = lower value): 0.936
normalized growth (S. cerevisiae deletion strains, locus YPL256C, strain CLN2, stronger effect = lower value): 0.776 (active)
normalized growth (S. cerevisiae deletion strains, locus YPR119W, strain clb2, stronger effect = lower value): 0.953
normalized growth (S. cerevisiae deletion strains, locus YPR141C, strain kar3, stronger effect = lower value): 0.957
normalized growth (S. cerevisiae deletion strains, locus YPR163C, strain tif3, stronger effect = lower value): 0.983
normalized growth (S. cerevisiae deletion strains, locus YPR167C, strain met16, stronger effect = lower value): 0.948
normalized growth (S. cerevisiae deletion strains, strain wtn01, stronger effect = lower value): 0.927
normalized growth (S. cerevisiae strains, strain wild type, stronger effect = lower value): 0.974
